# A selection: hits, their analogues and other compounds. The true share with any hit is near 11%.
# Pf growth 96h: P. falciparum growth inhibition at 96 hour, primary screen for plastid delayed-death inhibitors; P. falciparum luciferase reporter growth, 96 h; Potency, µM (doses to about 28.7 µM), for inactives: at the top dose activity change, negative = inhibition, most hits filed as inhibitors; 320,000 compounds, 6.9% hits; AID 504834
#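 Plates of compound plus infected erythrocytes (2% hematocrit, 0.05% parasitemia final) incubate 96 hours, 37 C, 5% CO2. Detection reagent added; reduced luminescence from the parasites' luciferase reporter flags inhibition.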
# AMA1 RON2 block: AMA1-RON2 (P. falciparum) interaction inhibition. AID 720542. 360,000 compounds, 0.2% hits. AlphaScreen AMA1-biotinylated RON2 peptide binding. Potency, µM (titrated, usually from 58.2 µM), inactives show at the highest dose activity change, negative = inhibition, hits mostly inhibitors;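 note: 0% = vehicle wells and -100% = peptide control; nearly all actives have a fitted effect of over 45% in size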
#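 AMA1 (3D7) with his tag at 25 nM final met compounds first, then biotinylated RON2 peptide at 25 nM; detection used donor plus acceptor beads, 10 µg/mL apiece, read by AlphaScreen after 30 min at room temperature.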
# AmpC inh detg: blocks E. coli AmpC beta-lactamase in detergent assay | AmpC hydrolysis of nitrocefin, absorbance 480 nm, 0.01% Triton | Potency, µM (series often up to 114 µM), without a hit: at the top dose activity change, negative = inhibition, most hits filed as inhibitors | 370,000 compounds, 0.041% hits | AID 485294;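 note: 0% = no-compound wells and -100% = no-enzyme wells; nearly all actives have a fitted effect of over 25% in size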
# Target sequence (P00811 whole entry, looked up): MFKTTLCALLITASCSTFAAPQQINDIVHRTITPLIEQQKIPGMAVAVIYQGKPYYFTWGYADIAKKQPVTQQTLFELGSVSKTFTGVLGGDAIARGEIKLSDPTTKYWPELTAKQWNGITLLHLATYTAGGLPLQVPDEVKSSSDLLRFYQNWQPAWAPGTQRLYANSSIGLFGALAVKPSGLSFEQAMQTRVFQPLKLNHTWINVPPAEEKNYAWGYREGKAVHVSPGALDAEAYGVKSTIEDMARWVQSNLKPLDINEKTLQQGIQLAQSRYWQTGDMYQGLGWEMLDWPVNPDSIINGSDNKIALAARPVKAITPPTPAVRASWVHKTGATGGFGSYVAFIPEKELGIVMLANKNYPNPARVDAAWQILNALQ
#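 AmpC (5.3 nM in the dispensed reagent) in 20 mM phosphate pH 7.0 with 0.01% (detergent screen) or 0.0001% Triton X-100 was preincubated with compounds for 15 min at room temperature. Nitrocefin was then added from an 800 uM solution, and hydrolysis was followed at 480 nm.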
# AmpC inh no detg: blocks E. coli AmpC beta-lactamase in detergent-free assay; P00811; AmpC nitrocefin hydrolysis, absorbance 480 nm, 0.0001% Triton; Potency, µM (doses to about 57.1 µM), for the others: at the highest dose activity change, negative = inhibition, usual class: inhibitors; 330,000 compounds, 0.52% hits; AID 485341;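 note: plate controls were no compound for no effect and no enzyme for full effect; nearly all actives have a fitted effect of over 20% in size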
#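 AmpC (5.3 nM in the dispensed reagent) in 20 mM phosphate pH 7.0 with 0.01% (detergent screen) or 0.0001% Triton X-100 was preincubated with compounds for 15 min at room temperature. Nitrocefin was then added from an 800 uM solution, and hydrolysis was followed at 480 nm.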
# HCV inh: blocks hepatitis C virus. Huh7.5.1 HCVcc-Cre infection, luciferase reporter, 44 h. Potency, µM (series often up to 41.8 µM), inactives show at the top dose activity change, negative = inhibition, hits mostly inhibitors. 340,000 compounds, 3.4% hits. AID 651820
#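 Antiviral activity was scored by luciferase reporter output from cells infected with HCVcc-Cre (~0.5 moi) in presence of compound, 44 h infection period, cells seeded 1,000/well 4 h prior.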
# Pf growth 48h: P. falciparum growth inhibition at 48 hours (one generation). Potency, µM (doses to about 28.7 µM), without a hit: at the top dose activity change, negative = inhibition, hits mostly inhibitors. 310,000 compounds, 5.9% hits. P. falciparum luciferase growth in erythrocytes, 48 h. AID 504832
#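 Compounds are pin-transferred into medium, infected erythrocytes (2% hematocrit, 0.1% parasitemia final) are added, and plates sit one parasite generation at 37 C in 5% CO2. Detection reagent is then added and luminescence measured.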
# Active calls of the source: *; ? = inconclusive; . = no result shown; ! = not confirmed by another sample; [ ] = dose if it differs, or a comment. Calls come from the whole dose curve; as a rule, active = well fitted curve in the direction sought with a large enough effect; inconclusive = small, poorly fitted or top-dose-only effect, or another doubt; inactive = no such curve, though single readings can be large; an effect the other way counts as inactive or inconclusive. Unless noted, % is set by controls: 0 for no effect and ±100 for the full control effect; potency is the fitted concentration of half-maximal effect.
SMILES,Pf growth 96h,AMA1 RON2 block,AmpC inh detg,AmpC inh no detg,HCV inh,Pf growth 48h
COc1ccc2[nH]c(C)c(CCNCc3cc(OC)c4c(c3)OCO4)c2c1,?,-29.9%,0.5%,-31.0%,?,7.38µM*
O=C(N/N=C/c1cc(Br)c(Br)o1)c1cccnc1,13.1µM*,29.3%,1.9%,-20.9%,5.6%,-15.8%
Cc1ccc(Nc2ncc(C(=O)NCCCN3CCN(C)CC3)c3ccccc23)cc1Cl,-12.3%,2.2%,1.1%,80.4%,10µM*,?
O=C(NC1CCCCC1)C(c1ccc(F)cc1)N(C(=O)c1cccs1)c1ccc2c(c1)OCO2 (stereo unspecified),20.1%,-6.6%,-4.8%,-2.8%,5.8%,-0.9%
Fc1ccc(-n2ncc3c(N4CCN(c5ccccc5F)CC4)ncnc32)cc1,.,.,-5.3%,.,.,.
O=C(Cn1nnc2ccccc21)N/N=C/c1ccco1,?,-4.7%,3.3%,-10.2%,5.9%,24.3%
CCOc1cc(C)nc(N2CCCC(C(=O)NCc3ccccc3F)C2)n1 (stereo unspecified),.,-11.5%,-12.5%,47.7%,-24.5%,2.94µM*
COc1ccc(CNC(=O)Cc2c(C)c3c(cc(C)c4c(C)c(C)oc43)oc2=O)cc1OC,.,.,21.6%,.,.,.
CCOC(=O)c1cc2c(=O)n3cccc(C)c3nc2n(CCOC)c1=NC(C)=O,6.57µM*,-10.6%,-8.2%,22.6%,-25.5%,?
CCN(CC(=O)Nc1cccc(OC)c1)C(=O)c1cccc(S(=O)(=O)N2CCc3ccccc32)c1,?,10.2%[11.6 µM],-8.0%,-4.1%,-12.1%,11.7µM*
CCOC(=O)C1=C(C)NC2=C(C(=O)C(C(=O)OCC)C(c3ccccc3OC)C2)C1c1ccccn1 (stereo unspecified),3.7µM*,11.0%,6.8%,90.5%,-7.5%,4.15µM*
Cc1cc(NC(=O)CSc2nnc(-c3ccccc3)c(-c3ccccc3)n2)no1,-1.8%,4.0%,-0.3%,-45.0%,?,2.7%
CCN(CC)S(=O)(=O)c1cc(C(=O)Nc2cc(C)on2)ccc1Cl,?,-5.6%,-2.6%,-20.2%,?,?
COC(=O)c1c(-c2cccs2)csc1NC(=O)c1ccc(C(C)(C)C)cc1,.,.,14.7%,.,.,.
Cc1ccc(-c2ccc(/C=N\NC(=O)c3cc4c(ccc5ccccc54)o3)o2)cc1[N+](=O)[O-],2.94µM*,-6.1%,-6.4%,-8.4%,?,?
COc1ccc(COC(=O)c2ccc(C)c(S(=O)(=O)N3CCOCC3)c2)cc1F,10.4µM*,12.4%,-3.3%,47.1%,?,?
CCOC(=O)c1c(C)n(S(=O)(=O)c2ccc(C)cc2)c2ccc(NS(=O)(=O)c3ccc(C)cc3)cc12,.,.,9.7%,.,.,.
Cc1c(C)n(Cc2ccccc2)c2ncnc(N)c12,?,-16.8%,-16.3%,-36.8%,10µM*,-4.3%
Cc1cc(Br)ccc1OCCCCN1CCC(C)CC1,-21.4%,-7.4%,0.8%,49.0%,12.6µM*,14.7µM*
COc1ccc(-c2nc3cc(NC(=O)Cc4ccc(Cl)cc4)ccc3o2)cc1OC,.,.,-3.5%,.,.,.
COc1ccccc1NC(=O)Nc1nc(CC(=O)Nc2ccc(N(C)C)cc2)cs1,?,17.8µM*,?,-48.1%,?,49.6%
Nc1nc(CSc2n[nH]c(-c3ccccc3)n2)nc(Nc2ccccc2)n1,?,-2.4%,-7.7%,-49.0%,3.16µM*,-1.3%
CCOC(=O)c1ccc(N2C(=O)c3[nH]nc(-c4ccccc4)c3C2c2ccc(CC)cc2)cc1 (stereo unspecified),.,.,0.6%,.,.,.
CC1CCN(CCCNC(=O)C2CCC(CNS(=O)(=O)c3ccccc3)CC2)CC1 (stereo unspecified),11.7µM*,24.5%,2.1%,8.1%,-5.2%,21.0%
COC(=O)c1c(NC(=O)CN2CCC3(O)CCCCC3C2c2ccccc2OC)sc(C)c1C (stereo unspecified),?,-2.5%,4.2%,23.7%,-1.3%,5.22µM*
SMILES,Pf growth 96h,AMA1 RON2 block,AmpC inh detg,AmpC inh no detg,HCV inh,Pf growth 48h
COc1ccc(C2CC(c3ccc(Br)cc3)=NN2C(=O)CN2CCCC2)cc1 (stereo unspecified),-20.3%,-5.9%,4.2%,121.1%,10µM*,?
COc1cc(OC)c(NC(=O)c2c(N3CCCC3=O)c3cc(C)ccc3n2C)cc1Cl,.,.,18.4%,.,.,.
S=C=Nc1ccc(N=C=S)cc1,-2.5%,.,.,.,.,-2.2%
CC(C)C[C@@]12C(=O)N(c3cccc(Br)c3)C(=O)N1[C@H](c1ccc(Cl)cc1)[C@@H]1C(=O)N(C3CCCCC3)C(=O)[C@@H]12,?,8.1%,?,-22.2%,16.8%,2.62µM*
N#Cc1ccccc1NC(=O)c1ccccc1OCC(=O)Nc1ccc2c(c1)oc1ccccc12,.,1.0%,.,.,-16.7%,.
CC(C)(C)c1[nH]nc2c1C(Cc1ccccc1)C(C#N)=C(N)O2 (stereo unspecified),-21.5%,4.6%,?,-21.9%,-20.2%,10.4µM*
COC(=O)C1CCN(C(=O)C2CCN(C(=O)[C@H](C)NS(=O)(=O)c3ccc(C)cc3)CC2)CC1,11.7µM*,0.0%,?,19.2%,?,?
c1ccc(-n2cnnn2)cc1,-15.8%,.,.,.,.,-8.5%
COc1ccc(NC(=O)c2c(C)noc2-c2snnc2C)cc1,2.94µM*,-0.7%,1.2%,-25.6%,-21.9%,13.1µM*
Fc1ccc(C2=NC(c3cccc(C(F)(F)F)c3)=Nc3ccccc3N2)cc1,.,.,18.2%,.,.,.
CCc1ccc(NC(=O)CN2C(=O)C3CCCN3c3ccc(S(=O)(=O)N(CC)CC)cc32)cc1 (stereo unspecified),.,.,-0.7%,.,.,.
CCOC(=O)c1cnc2ccc(OCC)cc2c1NCc1ccccc1OC,84.8%,12.3%,0.7%,-8.5%,7.08µM*,11.7µM*
CN1CCN(C(CNC(=O)C(=O)Nc2cccc(Cl)c2)c2ccc3c(c2)OCO3)CC1 (stereo unspecified),.,.,1.5%,.,.,.
Cc1ccc(C(=O)Nc2nc(COc3ccccc3)cs2)s1,-15.9%,6.6%,1.1%,.,11.2µM*,6.8%
Cc1ccc(C(O)(c2ccc(C)c(C)c2)C2CN3CCC2CC3)cc1C (stereo unspecified),?,0.0%,-6.4%,50.5%,?,3.5%[0.00184 µM]
CC1CCCN(c2ncnc3c2cnn3-c2ccc(F)cc2)C1 (stereo unspecified),.,.,-2.4%,.,.,.
Cc1cccc(N(CC(=O)NCc2ccccc2)C(=O)Cn2nnc(-c3ccc(C)o3)n2)c1,?,-5.6%,-17.6%,-14.3%,-24.7%,?
